Data taken from PubChem BioAssay AID651593 (National Center for Advancing Translational Sciences (NCATS), 2012).
The whole screen tested about 1,100 compounds, of which about 860 (78%) were called active. Not shown: some 19% with an inconclusive outcome. The call rests on the fitted dose curve; in most records, active means well fitted activation curve with a large enough effect; inconclusive means small, poorly fitted or top-dose-only effect; inactive means flat fitted curve, though single readings scatter. So high a share suggests a set chosen from earlier hits. Some of the results follow.

assay: qHTS of Nrf2 Activators: Hit Validation in Primary Assay; conditions: Nrf2/ARE reporter cell assay; Potency: activation; series mostly up to 46.1 µM; activation: at the top concentration; further: nearly all actives have a fitted effect of over 70% in size; on activation: 0% is about no effect
Outline: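 Luminescence from Steady-Glo lysis reagent, read after 30 min, reported ARE-luciferase activity in AREc32_fluc stable cells. Compounds were tested at several concentrations, incubated 24 h at 37 °C with 5% CO2 following overnight seeding.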
Potency means the concentration at half of the fitted maximal effect.

Potency, active:
Cn1ccsc1=NC(=O)c1ccc([N+](=O)[O-])o1 5.17 µM
N#Cc1cnc2cc(-c3ccccc3)nn2c1N 6.51 µM
Cn1nc(C(=O)Nc2c(-c3ccccc3)nc3sccn23)c2ccccc2c1=O 9.2 µM
Oc1ccc(CNc2ccccc2O)cc1 16.4 µM
COC(=O)c1ccccc1NC(=O)c1cccs1 14.6 µM
Cc1ccc(O)c(NC(=O)c2cccc(NC(=O)c3ccco3)c2)c1 2.59 µM
CNC(=O)c1ccsc1NC(=O)c1ccc(Cl)s1 7.31 µM
Cc1ccc(S(=O)(=O)/N=C(/NNC(=O)c2cccc(Cl)c2)c2ccccc2)cc1 18.4 µM
Cc1cc(C)n2nc(-c3ccc(F)cc3)cc2n1 20.6 µM
CSc1c(C#N)c(N)nc2sc(C(=O)c3ccccc3)c(N)c12 4.61 µM
COC(=O)c1cc2nc(-c3ccccc3)cc(C(F)(F)F)n2n1 6.51 µM
CSc1nsc(SC)c1C(=O)Nc1ccc(C)cc1 16.4 µM
CCc1nc(N)c(C#N)c(-c2ccco2)c1C 1.64 µM
O=C(Nc1ncc2c(n1)-c1ccccc1CC2)c1cccs1 2.31 µM
O=Cc1c(NCc2ccco2)nc2ccccn2c1=O 1.64 µM
O=C(N=Nc1c(O)[nH]c2ccc(Br)cc12)c1ccco1 3.26 µM
O=C(Nc1nc(-c2ccncc2)cs1)c1ccco1 4.11 µM
O=C1N/C(=N\N=C\c2ccco2)SC1Cc1ccccc1[N+](=O)[O-] (stereo not given) 2.06 µM
O=c1oc2ccc(Cl)cc2nc1/C=C(\O)c1cccs1 14.6 µM
O=c1oc2ccc(Br)cc2cc1-c1nc2ccccc2o1 23.1 µM
O=C(Nc1ccc(OC(F)F)cc1)c1ncc(Cl)c(Cl)c1Cl 16.4 µM
COc1ccc(S(=O)(=O)NCCc2csc3nc(-c4ccc(Cl)cc4)nn23)cc1C 5.17 µM
FC(F)(F)c1cc(-c2ccco2)nc(NCc2ccco2)n1 11.6 µM
Cc1ccc(C)c(/C=N/Nc2ccccn2)c1 6.51 µM
CSc1ccccc1NC(=O)COC(=O)/C=C/c1ccco1 1.16 µM
CCOc1ccccc1NS(=O)(=O)c1c(C(=O)OC)sc2cccc(F)c12 14.6 µM
Oc1ccccc1C=NN=Cc1c(O)ccc2ccccc12 3.66 µM
COCCNC(=O)c1ccc(-n2c(-c3ccccc3)cc3c2CCC(C)C3)cc1 (stereo not given) 16.4 µM
O=[N+]([O-])c1ccc(NN=Cc2ccco2)nc1 0.731 µM
Clc1cccc(Cc2c(-c3ccco3)nc3c4ccccc4ccn23)c1 8.2 µM
CCn1ncc(Br)c1C(=O)Nc1cc([N+](=O)[O-])ccc1C 2.91 µM
Cc1ccc(S(=O)(=O)c2nc(S(C)(=O)=O)sc2N2CCN(C)CC2)cc1 5.17 µM
O=C(Nc1cccc([N+](=O)[O-])c1)c1[nH]ncc1Cl 5.8 µM
COc1ccc(N2C(=O)/C(=C\c3ccco3)N=C2SCC(N)=O)cc1Cl 1.64 µM
N#Cc1cccn1-c1nccc(-c2cccs2)n1 4.61 µM
O=C1N/C(=N\N=C\c2ccco2)SC1Cc1ccc(F)cc1 (stereo not given) 0.731 µM
O=C(CSc1nc2cc(Cl)ccc2s1)c1ccco1 1.84 µM
CC(=O)NCCNc1nc2cc(-c3cscc3C)sc2c(=O)n1C 1.3 µM
c1cc2c3c(cccc3c1)NN=N2 20.6 µM
COC(=O)c1ccc2nc(-c3ccco3)c(Cc3ccccc3)n2c1 18.4 µM
COc1ccccc1Cc1c(-c2ccco2)nc2ccc(Cl)cn12 16.4 µM
C[C@H]1CCC[C@]2(C)C[C@H]3OC(=O)C(CN4CCCCCC4)[C@H]3C=C12 (stereo not given in full) 5.8 µM
C=C1C2=C(C(=O)N1OC)[C@@H](O)[C@@](C)(O)[C@@H](CCCCC)O2 23.1 µM
COc1ccc(S(=O)(=O)N2CCN(C(=O)c3ccc([N+](=O)[O-])o3)CC2)cc1 5.8 µM
O=C(CC(=O)c1ccccc1O)c1cccc(F)c1 4.61 µM
COC(=O)c1c(NC(=O)/C=C/c2ccco2)sc2c1CCC2 0.461 µM
Cc1csc(-c2ccc3cc(Cl)cc(Cl)c3n2)n1 2.59 µM
Cc1nnc(NC(=O)/C=C/c2ccco2)s1 8.2 µM
Cc1cc(=O)oc2c(C(=O)/C=C\c3cccs3)c(O)ccc12 9.2 µM
c1coc(-c2cnc3ccccc3n2)c1 5.17 µM
COc1cc2c(cc1NC(=O)c1ccccc1F)CCCC2 6.51 µM
CS(=O)(=O)c1nc(S(=O)(=O)c2ccc(Cl)cc2)c(N2CCN(CCO)CC2)s1 8.2 µM
COC(=O)c1sccc1NC(=O)c1ccccc1F 18.4 µM
CC1(C)CC[C@]2(C(=O)n3ccnc3)CC[C@]3(C)[C@H](C(=O)C=C4[C@@]5(C)C=C(C#N)C(=O)C(C)(C)[C@@H]5CC[C@]43C)[C@@H]2C1 0.092 µM
Clc1ccc(-c2ccnc(-n3cccc3)n2)s1 2.59 µM
c1coc(-c2ccnc(-n3cccc3)n2)c1 2.59 µM
COC(=O)c1sccc1NC(=O)c1ccc(OC)c(OC)c1 4.61 µM
Cc1cc(-c2cccs2)nc(-n2cccc2)n1 5.17 µM
CCNc1ccc(-c2nc(-c3ccco3)no2)cc1[N+](=O)[O-] 1.46 µM
c1cncc(-c2noc(-c3cccc4ccccc34)n2)c1 1.16 µM
Oc1ccccc1C1CC(c2cccs2)=NC(c2ccc(Cl)cc2)N1 (stereo not given) 13 µM
Brc1ccc(-c2csc(N/N=C/c3ccco3)n2)cc1 2.91 µM
Cc1csc2nc(NC(=O)c3ccccc3)sc(=O)c12 8.2 µM
FC(F)(F)c1cc(-c2cccs2)nc2cc(-c3cccs3)nn12 2.91 µM
COc1cccc(C(=O)Oc2ccccc2/C=C\C(=O)c2cc3ccccc3o2)c1 3.66 µM
Cc1nnc2n1N=CC=C(c1ccccc1)S2 3.66 µM
CCCCn1c(O)c(N=Nc2ccccn2)c2ccccc21 2.91 µM
O=C(Nc1nc2ccsc2c(=O)s1)c1ccco1 1.3 µM
COc1ccc(OC)c(C(=O)Nc2c(O)ccc3ccccc23)c1 5.8 µM
CC(C)c1ccc(NC(=O)c2sccc2-n2cccc2)cc1 2.59 µM
COC(=O)/C=C1/S/C(=N/N=C/c2ccco2)NC1=O 0.82 µM
COCCN(C(=O)c1ccco1)c1nc(-c2ccccc2)cs1 20.6 µM
O=C(Nc1cccc2ncccc12)c1ccc(Cl)cc1 2.59 µM
CCc1cc2c(NCc3ccco3)ncnc2s1 3.66 µM
NC(=O)N/N=C/c1ccccc1OC(=O)c1ccccc1Br 3.26 µM
COc1ccccc1-c1nnc(NC(C)=O)s1 20.6 µM
COC(=O)c1ccc2nc(-c3cccc(Br)c3)c(CC3CCCCC3)n2c1 13 µM
c1coc(CSc2ncnc3c2oc2ccccc23)c1 2.91 µM
O=C(Nc1cc(-c2nc3ncccc3o2)ccc1Cl)c1cccs1 4.11 µM
Nc1c(C(=O)c2cccs2)oc2ccccc12 6.51 µM
Clc1ccc2c(NCc3ccccn3)ncnc2c1 4.61 µM
CC(C)N(C(=O)COC(=O)c1ccccc1C(=O)c1ccc(Cl)c([N+](=O)[O-])c1)C(C)C 18.4 µM
COc1ccccc1NC(=O)/C(C#N)=C/c1cccn1C 20.6 µM
Cc1ccc(N=C/C(C(=O)C(F)(F)F)=C(\O)c2ccco2)cc1Cl 7.31 µM
C#CCSc1nc(-c2cccs2)ccc1C#N 4.61 µM
O=C(NC(=S)Nc1ccccc1O)c1ccccc1Cl 2.31 µM
Cc1c(CN(C)C)c2c(n1C)C(=O)c1ccc(Br)cc1-2 5.17 µM
COc1ccc2oc3cc(Cl)ccc3c(=O)c2c1 9.2 µM
CS(=O)(=O)c1nc(S(=O)(=O)c2ccc(Cl)cc2)c(N2CCOCC2)s1 4.11 µM
CC1(C)C2C/C(=N\O)C(C)(/[N+]([O-])=C/c3cccc([N+](=O)[O-])c3)CC21 (stereo not given) 20.6 µM
Cc1cc(C(=O)Nc2cc(Br)ccc2O)on1 13 µM
c1ccc(-c2noc(-c3cccc4ccccc34)n2)cc1 2.31 µM
COn1c(=O)c(-c2cccc(Br)c2)[n+]([O-])c2ccccc21 14.6 µM
O=C(N/N=C/c1ccc(Br)s1)c1cccs1 2.91 µM
c1ccc(-c2nnc(-c3ccccc3)o2)cc1 6.51 µM
CC(C)(C)c1csc(NC(=O)CCS(=O)(=O)c2ccc(F)cc2)n1 20.6 µM
C/C(=N\NC(=O)c1c[nH]c2ccccc12)c1ccco1 3.66 µM
O=C(/C=C/c1ccco1)Nc1ccc(-c2nc3ccccc3[nH]2)cc1 1.3 µM
c1ccc(-c2cc3c(ccc4nonc43)nn2)cc1 7.31 µM
COc1ccc(OC)c2sc(NC(=O)CCS(=O)(=O)c3ccccc3)nc12 3.26 µM

activation, inactive:
Cc1sc(NC(=S)NC(=O)c2ccccc2)c(C#N)c1C 17%
O=C(Nc1cccc(F)c1)c1ccco1 21.9%
Cc1sc2ncnc(Sc3nnnn3-c3ccccc3)c2c1C 15.9%
O=C(c1ccco1)c1cn(CC(=O)N2CCCc3ccccc32)c2ccccc12 7.56%
Oc1ccc(NCc2cccc(OCc3ccc(F)cc3)c2)cc1 21.5%
